Several values for one entry are separate records, joined by “and”; a condition that tells them apart may be missing. Equal entries are not always repeated. Results filed as inconclusive are left out. The source holds several records for some structures; these can differ, active in one and inactive in another. Activity calls are given as the source filed them.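 How the source made its calls, unless noted: active means normalized viability below 100% at a tested concentration; inactive means the rest.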 Where a SMILES comes first, the peptide text is derived from it. [ ]: non-standard residue; d: D form. The star is where a group is joined. Sta = CC(C)C[C@H](N)[C@@H](O)CC(=O)O; Isovaleryl = CC(C)CC(=O)*
How the values were obtained:
[1] = P. berghei load reduction in hepatocytes – cell-based, HepG2, luciferase luminescence, HepG2 viability, primary screen (AID 624349; in the data active means parasite load remaining mostly below about 12%, no sharp cut-off; inactive means mostly above about 10%;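 further: 100% = mean of DMSO negative control wells on the same plate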); details: P. berghei liver stage in HepG2, luciferase luminescence, concentration not given here; parasite load remaining: stronger effect = lower value; viability: measured here: HepG2 viability without parasites
[2] = Wnt pathway potentiators raising nuclear beta-catenin – imaging, WNT3A-conditioned medium, mouse C2C12, NPC library, primary screen (AID 1117326; in the data active means nuclear beta-catenin stimulation mostly above about 4.2%, no sharp cut-off; inactive means mostly below about 10%); details: stronger effect = higher value
[3] = stimulators of insulin release from INS-1E, primary screen, cell-based, 5 mM glucose, NPC library (AID 1117329;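 active means compound raises insulin release from rat beta cells at 5 mM glucose, no numeric limit stated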); details: rat INS-1E insulin secretion, at 10 µM, stronger effect = higher value
[4] = growth inhibition of GSK3B-pretreated HCT116 cells – cell-based, CellTiter-Glo, 0.2 to 20 µM (AID 1117336;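 active means compounds lowering colon cancer cell viability after pretreatment blocking the GSK3B kinase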); details: HCT116 viability after GSK3B inhibitor, at 20 µM, stronger effect = higher value
[5] = inhibition of endothelial tube formation, primary screen, imaging, VEGF stimulated, CD31 staining, tube area, NPC library (AID 1117340;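 active means compound that reduces growth-factor-driven endothelial tube area in a mixed cell culture, no cutoff stated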); details: VEGF-stimulated ADSC/ECFC co-culture, at 10 µM, stronger effect = higher value
[6] = GLP1 release stimulators, primary, NCI-H716, NPC library (AID 1117341;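 active means compound raises GLP1 secretion from the human gut endocrine cells, with no numeric limit stated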); details: NCI-H716 cells, at 10 µM, stronger effect = higher value
[7] = HCT116 colon cancer cell growth inhibition, primary screen, CellTiter-Glo luminescence, NPC library (AID 1117342;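 active means compounds that lower survival of HCT116 colon cancer cells in the luminescence readout, no numeric limit stated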); details: at 20 µM (top of the series)
[8] = reduced SW480 viability measured with CellTiter-Glo, NPC library, primary (AID 1117343;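 active means compounds that lower viability of the colon cancer cells in the luminescence readout, with no numeric limit stated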); details: CellTiter-Glo luminescence; at 20 µM (top of the series) unless noted
[9] = NPC library primary testing for decreased DLD-1 cell viability via CellTiter-Glo (AID 1117346;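 active means compounds that lower survival of DLD-1 colon cancer cells in the luminescence readout, no cutoff given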); details: DLD-1 viability, CellTiter-Glo luminescence; at 20 µM (top of the series)
[10] = viability loss in pontine glioma line – cell-based, SU-DIPG-XVII, MIPE5.0, CellTiter-Glo, qHTS, dose response (AID 1347060; cut-off not given, nearly all actives have AC50 up to about 26 µM;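 on AC50: cells exposed to compound for 48 hours before viability readout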); details: CellTiter-Glo ATP luminescence
[11] = viability loss in pontine glioma line – cell-based, SU-DIPG-XIII, MIPE4.0, CellTiter-Glo, qHTS, dose response (AID 1347061; cut-off not given, nearly all actives have AC50 up to about 37 µM;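 further: cells exposed to compound for 48 hours before readout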); details: CellTiter-Glo ATP luminescence
[12] = growth inhibition of DIPG cells – cell-based, MIPE4.0 library, CellTiter-Glo luminescence, qHTS (AID 1347066; cut-off not given, nearly all actives have AC50 up to about 30 µM;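 further: cells exposed to compound for 48 hours before readout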); details: SU-DIPG-VI viability, CellTiter-Glo ATP luminescence
[13] = viability loss with induced miR-34 in A549 – imaging, A549 dox-inducible miR-34, nuclei and caspase counts, primary screen (AID 1347080;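 active means compounds whose cell count with miR-34 switched on is under 0.7 times the count with it off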); details: A549 miR-34 inducible, Hoechst nuclei count, 48 h
[14] = MELAS cybrid and Rieske KO viability enhancers – cell-based, MELAS cybrids, Rieske KO mouse fibroblasts, CellTiter-Glo, primary screen (AID 1508586;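 active means mean z-score across replicates of 1.96 or higher in either the MELAS or the Rieske mutant cell line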;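 further: z relative to plate mean and SD of compound and empty wells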); details: low glucose
[15] = drug combination growth inhibition, ovarian cancer – cell-based, oncology-focused library, rucaparib conditional, profiling panel (AID 1508598); details: patient-derived ovarian cancer cells, CellTiter-Glo viability, 144 h, stronger effect = lower value
[16] = galactose survival enhancers in mitochondrial complex I cybrids – cell-based, galactose medium, ATP luminescence, primary screen (AID 1645843;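 active means z-score of at least 1.8 in each of two replicates, scored against plate mean and spread of sample wells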;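 further: positive z means more ATP and so rescue of galactose-driven cybrid death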); details: complex I mutant cybrid cells, 72 h, stronger effect = higher value
[17] = growth inhibition of DIPG cells – cell-based, MIPE5.0 library, qHTS (AID 1347068; cut-off not given, nearly all actives have IC50 up to about 30 µM); details: SU-DIPG-XXV viability
[18] = stronger effect = lower value, cell number ratio, induced over uninduced
[19] = measured here: relative caspase fold change +Dox/-Dox
[20] = measured here: total cells with miR-34 induction, stronger effect = lower value
[21] = measured here: total cells without miR-34 induction
[22] = MELAS cybrid survival, CellTiter-Glo 48 h, stronger effect = higher value
[23] = Rieske KO mouse fibroblast survival, CellTiter-Glo 72 h

CS(=O)(=O)CCNCc1ccc(-c2ccc3ncnc(Nc4ccc(OCc5cccc(F)c5)c(Cl)c4)c3c2)o1
96.4% (active) and 103% (inactive): viability ([15]; at 0.0195 µM, OCI-P5x cells, with rucaparib 20 µM, 100% = cells with rucaparib alone)
2.46 (active) and -0.221 (inactive): z-score [14, 22]
3150 and 8630: cell count [13, 21]
3040 and 7890: cell count [13, 20]
102% (inactive) and 98.6% (active): viability ([15]; at 0.000305 µM, OCI-P5x cells, without rucaparib)
1.01 and 1.28: fold change [13, 19]
active: viability decrease [4] 106% | tube area decrease [5] 110% | inhibition of viability [7] 107% | viability decrease (inhibition) [8] 129% | viability decrease (inhibition) [9] 100% | AC50 [10] 18.6 µM | AC50 [11] 14.8 µM | AC50 [12] 16.6 µM | viability ([15]; at 0.000305 µM, OCI-P5x cells, with rucaparib 20 µM, 100% = cells with rucaparib alone) 95.1% and 93.3% | viability ([15]; at 0.00122 µM, OCI-P5x cells, with rucaparib 20 µM, 100% = cells with rucaparib alone) 96.9% and 99.7% | viability ([15]; at 0.00488 µM, OCI-P5x cells, with rucaparib 20 µM, 100% = cells with rucaparib alone) 95.5% and 98.8% | viability ([15]; at 0.313 µM, OCI-P5x cells, with rucaparib 20 µM, 100% = cells with rucaparib alone) 96.8% and 98.2% | viability ([15]; at 5 µM, OCI-P5x cells, with rucaparib 20 µM, 100% = cells with rucaparib alone) 95.6% and 97.1%
101%: viability [1]
inactive: parasite load remaining [1] 44.4% | nuclear beta-catenin stimulation ([2]; at 10 µM) 31.2% | insulin secretion stimulation [3] 1.35% | GLP1 secretion stimulation [6] 2.8% | fold change [13, 18] 0.964 and 0.914 | viability ([15]; at 0.000305 µM, OCI-C5x cells, with rucaparib 10 µM, 100% = cells with rucaparib alone) 113% and 103% | viability ([15]; at 0.000305 µM, OCI-C5x cells, without rucaparib) 123% and 111% | viability ([15]; at 0.00122 µM, OCI-C5x cells, with rucaparib 10 µM, 100% = cells with rucaparib alone) 107% and 123% | viability ([15]; at 0.00122 µM, OCI-C5x cells, without rucaparib) 123% and 115% | viability ([15]; at 0.00122 µM, OCI-P5x cells, without rucaparib) 104% and 107% | viability ([15]; at 0.00488 µM, OCI-C5x cells, with rucaparib 10 µM, 100% = cells with rucaparib alone) 111% and 106% | viability ([15]; at 0.00488 µM, OCI-C5x cells, without rucaparib) 131% and 122% | viability ([15]; at 0.00488 µM, OCI-P5x cells, without rucaparib) 105% and 108% | viability ([15]; at 0.0195 µM, OCI-C5x cells, with rucaparib 10 µM, 100% = cells with rucaparib alone) 109% and 107% | viability ([15]; at 0.0195 µM, OCI-C5x cells, without rucaparib) 128% and 109% | viability ([15]; at 0.0195 µM, OCI-P5x cells, without rucaparib) 105% and 111% | viability ([15]; at 0.0781 µM, OCI-C5x cells, with rucaparib 10 µM, 100% = cells with rucaparib alone) 113% and 110% | viability ([15]; at 0.0781 µM, OCI-C5x cells, without rucaparib) 126% and 113% | viability ([15]; at 0.0781 µM, OCI-P5x cells, with rucaparib 20 µM, 100% = cells with rucaparib alone) 103% and 104% | viability ([15]; at 0.0781 µM, OCI-P5x cells, without rucaparib) 111% | viability ([15]; at 0.313 µM, OCI-C5x cells, with rucaparib 10 µM, 100% = cells with rucaparib alone) 119% and 112% | viability ([15]; at 0.313 µM, OCI-C5x cells, without rucaparib) 134% and 112% | viability ([15]; at 0.313 µM, OCI-P5x cells, without rucaparib) 115% and 118% | viability ([15]; at 1.25 µM, OCI-C5x cells, without rucaparib) 126% | viability ([15]; at 1.25 µM, OCI-P5x cells, without rucaparib) 108% and 114% | viability ([15]; at 5 µM, OCI-C5x cells, without rucaparib) 134% and 128% | viability ([15]; at 5 µM, OCI-P5x cells, without rucaparib) 106% and 118% | z-score [16] -0.555
116% (inactive) and 91.4% (active): viability ([15]; at 1.25 µM, OCI-C5x cells, with rucaparib 10 µM, 100% = cells with rucaparib alone)
101% (inactive) and 97.5% (active): viability ([15]; at 1.25 µM, OCI-P5x cells, with rucaparib 20 µM, 100% = cells with rucaparib alone)
100% (inactive) and 93.5% (active): viability ([15]; at 5 µM, OCI-C5x cells, with rucaparib 10 µM, 100% = cells with rucaparib alone)
-0.2%: nuclear beta-catenin stimulation ([2]; stimulation, at 2 µM)
0.803 and 1.5: z-score [14, 23]

CC(C)CC(=O)N[C@H](C(=O)N[C@H](C(=O)N[C@@H](CC(C)C)[C@@H](O)CC(=O)N[C@@H](C)C(=O)N[C@@H](CC(C)C)[C@@H](O)CC(=O)O)C(C)C)C(C)C (Isovaleryl-VV[Sta]A[Sta]-OH)
-0.3%: nuclear beta-catenin stimulation ([2]; stimulation, at 2 µM)
8480 and 5040: cell count [13, 21]
7720 and 5130: cell count [13, 20]
1.28 and 1.09: fold change [13, 19]
102%: viability [1]
active: viability decrease (inhibition) [9] 13%
inactive: parasite load remaining [1] 101% | nuclear beta-catenin stimulation ([2]; at 10 µM) -1.6% | insulin secretion stimulation [3] 4.9% | viability decrease [4] -3.4% | tube area decrease [5] -25.1% | GLP1 secretion stimulation [6] 0.5% | inhibition of viability [7] 4% | viability decrease (inhibition) [8] -0.3% | outcome [10] | outcome [11] | outcome [12] | outcome [17] | fold change [13, 18] 0.91 and 1.02 | z-score [14, 22] -1.11
-0.328: z-score [14, 23]
